More than one record can exist for a structure, and the calls need not agree. Active and inactive are the calls of the source. How the source made its calls: active means hit-call score of the fitted dose curve at least 0.9, where 1 is the maximum; inactive means score below 0.9.
Experiment: BSK_SAg_SRB: Viability Assessment in the BioMAP Diversity Plus: SAg Assay (AID 2283096);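 further: hits may be either gain or loss of signal compared with DMSO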
Settings: primary human HUVEC with PBMC
Experimental: BSK_SAg is a cell-based, multiplexed-readout assay that uses umbilical vein endothelium and peripheral blood mononuclear cells, a human vascular primary cell co-culture, with measurements taken at 24 hours after chemical dosing in a 96-well plate.BSK_SAg_SRB is an assay component measured in the BSK_SAg assay. It measures protein content, a form of viability reporter, as detected with absorbance signals by Sulforhodamine staining technology.Data from the assay component BSK_SAg_SRB was analyzed into 1 assay endpoint. This assay endpoint, BSK_SAg_SRB, was analyzed with bidirectional fitting relative to DMSO as the negative control and baseline of activity. Using a type of viability reporter, gain or loss-of-signal activity can be used to understand changes in the signaling. Furthermore, this assay endpoint can be referred to as a primary readout, because this assay has produced multiple assay endpoints where this one serves a signaling function. To generalize the intended target to other relatable targets, this assay endpoint is annotated to the cell morphology intended target family, where the subfamily is cell conformation.
The levels of cell surface (or secreted, indicated by the prefix "s") biomarker endpoints were measured by ELISA. Overt cytotoxicity to cells in confluent adherent cultures (all systems other than the BT system) was assessed by measuring total protein levels using sulforhodamine B (SRB) staining in parallel cultures at the time of biomarker measurements, indicated as SRB endpoints. For proliferation assays for adherent cell types, individual cell types are cultured at sub-confluence and relative cell numbers quantified by SRB staining at time points optimized for each system (48 h: 3C and CASM3C systems; 72 h: BT and HDF3CGF systems; 96 h: SAg system). SRB was performed by staining cells with 0.1% SRB after fixation with 10% TCA and reading wells at 560 nm.Viability and proliferation of PBMC (T cells) was quantified by Alamar Blue reduction for the SAg and BT systems. For PBMC viability (referred to as PBMC Cytotoxicity within the assay endpoint names), cells were plated (75,000/well in a 96-well plate) and then chemical samples added for 1 h before addition of activators, SEB and TSST-1 (20 ng/mL final concentration each). Cells were incubated for 90 h. Then, Alamar Blue (20 uL/well) (Invitrogen, Cat DAL1100) was added for 6 h, and the plates were read with a fluorescence microplate reader at 546/580 nm (excitation/emission). For PBMC proliferation, cells were plated and activated as above but incubated for only 16 h prior to addition of Alamar Blue. Plates were read after 6 h.

Row | Compound | outcome | AC50
1 | Cc1ccccc1N | inactive | 
2 | COc1cc(-c2ccc(N)c(OC)c2)ccc1N | inactive | 
3 | COP(=S)(OC)Oc1ccc(S(=O)(=O)N(C)C)cc1 | inactive | 
4 | CCOP(=S)(OCC)SCSP(=S)(OCC)OCC | inactive | 
5 | Cn1sc(Cl)cc1=O | inactive | 
6 | CCCCCCCCc1ccc(O)cc1 |  | 38.2 µM (active)
7 | O=C(O)C(Cl)(Cl)Cl | inactive | 
8 | Nc1cccc2ccccc12 | inactive | 
9 | C=C(C)C(=O)[O][Sn]([CH2]CCC)([CH2]CCC)[CH2]CCC |  | 0.148 µM (active)
10 | CC(=O)[O][Hg][c]1ccccc1 |  | 1.63 µM (active)
11 | O=C(Nc1ccc2[nH]ccc2c1)c1cc2cc(F)ccc2n1Cc1cccc(F)c1 |  | 14.6 µM (active)
12 | O=C1C2(Cl)C3(Cl)C4(Cl)C(Cl)(Cl)C5(Cl)C3(Cl)C1(Cl)C5(Cl)C24Cl (stereo not given) |  | 6.17 µM (active)
13 | O=Cc1cccc(Oc2ccccc2)c1 | inactive | 
14 | BrCCBr | inactive | 
15 | O=[N+]([O-])c1ccc(O)c([N+](=O)[O-])c1 | inactive | 
16 | CC1(C)Cc2cccc(O)c2O1 | inactive | 
17 | ClC(Cl)=C(Cl)C(Cl)=C(Cl)Cl | inactive | 
18 | CC(C)(c1ccccc1)c1ccc(O)c(C(C)(C)c2ccccc2)c1 |  | 13 µM (active)
19 | O=C(O)C(F)(F)C(F)(F)C(F)(F)C(F)(F)C(F)(F)C(F)(F)C(F)(F)C(F)(F)C(F)(F)C(F)(F)F | inactive | 29.4 µM (active)
20 | CC(C)CCCCCCOC(=O)c1ccccc1C(=O)OCCCCCCC(C)C |  | 0.206 µM (active)

Row | Compound | outcome | AC50
21 | CC(C)(OO)c1ccccc1 | inactive | 
22 | C[C@@H]1C[C@@H]([C@H](O)CC2CC(=O)NC(=O)C2)C(=O)[C@@H](C)C1 |  | 7.07 µM (active)
23 | ClCC(Cl)CCl | inactive | 
24 | O=C(O)CCC(F)(C(F)(F)F)C(F)(F)F | inactive | 
25 | CCCCCCCCC(=O)NCc1ccc(O)c(OC)c1 | inactive | 
26 | O=[N+]([O-])c1ccc2c3c(cccc13)CC2 | inactive | 
27 | O=C(O)C(F)(F)C(F)(F)C(F)(F)C(F)(F)C(F)(F)C(F)(F)F | inactive | 
28 | Oc1c(I)cc(I)cc1I |  | 20 µM (active)
29 | CCC(C)(C)c1ccc(O)c(C(C)(C)CC)c1 |  | 14.6 µM (active)
30 | Nc1ccc(-c2ccc(N)c(Cl)c2)cc1Cl |  | 8.93 µM (active)
31 | OCc1ccco1 | inactive | 
32 | COP(=S)(OC)Oc1cc(Cl)c(Cl)cc1Cl | inactive | 
33 | C[C@]12CCC(=O)C[C@@H]1CC[C@@H]1[C@@H]2CC[C@]2(C)[C@@H](O)CC[C@@H]12 |  | 25.7 µM (active)
34 | CCOP(=S)(OCC)Oc1ccc(S(C)=O)cc1 (stereo not given) | inactive | 
35 | O=c1[nH]c(=O)[nH]c(=O)[nH]1 | inactive | 
36 | Nc1ncc([N+](=O)[O-])s1 | inactive | 
37 | Oc1cccc2cccnc12 | inactive | 
38 | NC(=S)Nc1ccccc1 | inactive | 
39 | CN(C)N=O | inactive | 
